Experimental data from PubChem BioAssay (NCATS).
Values joined by “and” are separate entries in the source; they are usually repeats but may differ in a detail not shown here. Identical values can stand only once. Inconclusive results are not listed. Active and inactive are the calls of the source. Unless noted, calls come from the whole dose curve; as a rule, active = well fitted curve in the direction sought with a large enough effect; inconclusive = small, poorly fitted or top-dose-only effect, or another doubt; inactive = no such curve, though single readings can be large; an effect the other way counts as inactive or inconclusive.

How the values were obtained:
[1] = Cell Viability - BJ (AID 421; calls by dose curve;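 note: potency is the fitted concentration of half-maximal effect; cells exposed to compound for 40 hours at 37 °C before readout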); details: BJ fibroblast viability, qHTS
How it was run: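 Luminescent ATP signal (CellTiter-Glo, 20 min at room temperature) served as the read-out of viable BJ cells after 40 hours of compound treatment. Responses were scaled between DMSO and 100 uM tamoxifen, and AC50 values were obtained by Hill modeling.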

[2] = Cell Viability - Jurkat (AID 426;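 active = dose-dependent loss of cell ATP signal giving a full or clear fitted curve, ranked by lower potency value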; note: potency is the fitted concentration of half-maximal effect); details: qHTS
How it was run: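 Seed 5000 Jurkat E6-1 cells/well; add compound; incubate 40 hr at 37 °C; add CellTiter-Glo; wait 20 min at room temperature; read luminescence. Fit concentration-response with Hill equation for AC50.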

[3] = Cell Viability - Hek293 (AID 427;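 active = compounds whose dose-response curve shows a full or clear partial loss of cell viability, called from curve shape rather than a numeric limit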;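 note: potency is the fitted concentration of half-maximal effect; cells exposed to compound for 40 hours at 37 °C before reading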); details: qHTS
How it was run: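 Luminescent ATP read-out (CellTiter-Glo, 20 min RT) after 40 hr compound exposure at 37 °C in complete medium. Signal normalized to DMSO (basal) and 100 uM tamoxifen (100% inhibition); concentration-response fitted with the standard Hill equation to give AC50.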

[4] = Cell Viability - HepG2 (AID 433; calls by dose curve;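 note: potency is the fitted concentration of half-maximal effect; potency for ATP loss meaning cytotoxicity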); details: qHTS
How it was run: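 In this qHTS format, a 40 h, 37 °C compound incubation of HepG2 cells in complete medium precedes a 20 min CellTiter-Glo step at room temperature. Tamoxifen and doxorubicin serve as positive controls; Hill-equation fits yield AC50.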

[5] = Cell Viability - MRC5 (AID 434; calls by dose curve;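 note: potency is the fitted concentration of half-maximal effect; potency reflects cytotoxicity seen as loss of intracellular ATP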); details: MRC5 lung fibroblast viability, qHTS
How it was run: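 MRC5 normal human lung fibroblasts, 1500 cells/well, exposed to compound for 40 hr at 37 C. Cellular ATP was read by CellTiter-Glo luminescence; data normalized to DMSO and 100 uM tamoxifen, with AC50 from Hill fits.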

[6] = Cell Viability - SK-N-SH (AID 435; calls by dose curve;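 note: potency is the fitted concentration of half-maximal effect; compound exposure lasted 40 h at 37 °C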); details: SK-N-SH neuroblastoma cell viability qHTS
How it was run: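 Human neuroblastoma line, 40 h exposure at 37 °C, ATP quantified via luciferase luminescence; DMSO and 100 uM tamoxifen define 0 and 100% inhibition for AC50 fitting.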

[7] = target: Mitogen-activated protein kinase 10 (Mus musculus) (UniProt Q61831); assay: JNK3 AlphaScreen Assay (AID 530; active = well fitted curve in either direction with a large enough effect, not every such curve was filed as active;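 note: kinase came from lysate of stimulated human HepG2 cells; signal reports phosphorylation of biotinylated GST-cJun 1-79 at Ser73 with 10 µM ATP; % is set by controls: 0 for no effect and ±100 for the full control effect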); details: JNK3 lysate, c-Jun phosphorylation; series mostly up to 57.1 µM
How it was run: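 qHTS format: compounds tested as titrations against IL-1beta/TNF-alpha-activated HepG2 lysate JNK3 with biotin-GST-cJun substrate and 10 uM ATP at room temperature. Loss of anti-phospho-cJun AlphaScreen signal indicates inhibition.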

[8] = Cell Viability - N2a (AID 540); details: N2a mouse neuroblastoma cell viability; activity change, negative = cytotoxicity: at 92.2 µM (top of the series);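 note: plate controls were DMSO alone for no effect and tamoxifen control for full effect; nearly all actives have a fitted effect of over 45% in size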
How it was run: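 First, 1500 N2a cells per well incubate 5 hr at 37 °C; next, compounds are added and incubated 40 hr at 37 °C; finally CellTiter-Glo is added and luminescence read after 20 min, with AC50 derived by Hill modeling.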

[9] = Cell Viability - NIH 3T3 (AID 541); details: NIH 3T3 cell viability, qHTS; activity change, negative = cytotoxicity: at 92.2 µM (top of the series); note: nearly all actives have a fitted effect of over 25% in size; note: potency is the fitted concentration of half-maximal effect;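 for activity change, negative = cytotoxicity: plate controls were DMSO alone for no effect and tamoxifen positive control for full effect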
How it was run: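 AC50 values reflect concentration-dependent loss of intracellular ATP in NIH 3T3 cells after 40 hr treatment in complete culture medium, quantified by luciferase-based luminescence.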

[10] = Cell Viability - HUV-EC-C (AID 542); details: HUV-EC-C endothelial cell viability, qHTS; series mostly up to 92.2 µM; note: % is set by controls: 0 for no effect and ±100 for the full control effect; nearly all actives have a fitted effect of over 35% in size
How it was run: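 Decrease in cellular ATP, quantified by luciferase luminescence, reflects toxicity in normal human vascular endothelial HUV-EC-C cells given compound for 40 hr in complete culture medium. Values are AC50s from concentration-response curves.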

[11] = Cell Viability - H-4-II-E (AID 543); details: H-4-II-E rat hepatoma viability; series mostly up to 92.2 µM; note: % is set by controls: 0 for no effect and ±100 for the full control effect; nearly all actives have a fitted effect of over 35% in size
How it was run: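 Here, cytotoxicity is measured in the rat hepatoma line H-4-II-E as loss of intracellular ATP after 40 hr compound treatment, detected by luciferase luminescence.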

[12] = Cell Viability - SH-SY5Y (AID 544); details: SH-SY5Y neuroblastoma cell viability; series mostly up to 92.2 µM; note: nearly all actives have a fitted effect of over 55% in size; note: potency is the fitted concentration of half-maximal effect
How it was run: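 Cytotoxicity is scored as a concentration-dependent fall in intracellular ATP in human SH-SY5Y cells treated 40 hr in complete culture medium. Potency is expressed as AC50 from a Hill equation fit.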

[13] = Cell Viability - Renal Proximal Tubule (AID 545); details: renal proximal tubule cells viability, primary cells of rat origin; series mostly up to 91.7 µM;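 note: 0% = DMSO only and -100% = 100 µM tamoxifen; nearly all actives have a fitted effect of over 40% in size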
How it was run: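 In this qHTS format, normal rat kidney-derived proximal tubule cells in complete culture medium receive compound titrations, then sit 40 hours at 37 °C before luciferase-based ATP quantitation; potency is reported as AC50 from concentration-response curves.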

[14] = target: Glucocorticoid receptor (Homo sapiens) (UniProt P04150); assay: GR-GFP Redistribution (AID 450;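 active = compounds whose dose series gives a full or clear partial fitted curve of increased nuclear translocation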; note: potency is the fitted concentration of half-maximal effect); details: U2OS GR-GFP nuclear translocation, laser cytometry, 2 h
[15] = AP1 Signaling Pathway (AID 357; active = well fitted curve in either direction with a large enough effect, not every such curve was filed as active; note: % is set by controls: 0 for no effect and ±100 for the full control effect); details: ME-180 AP-1-bla reporter, EGF-induced, beta-lactamase ratio, 5 h; at 17.2 µM (top of the series)
How it was run: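 ME-180 cells with beta-lactamase reporter under AP-1 response element, stimulated with EC50 EGF; compounds tested in titration series, 5 h at 37 °C. CCF4 substrate added 2.5 h at room temperature; 460/530 nm emission ratio gave %activity and AC50.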

[16] = NFAT Signaling Pathway (AID 444; active = well fitted curve in either direction with a large enough effect, not every such curve was filed as active;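 note: carbachol stimulus at about its EC50 of 1 µM final; % is set by controls: 0 for no effect and ±100 for the full control effect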); details: Jurkat NFAT-bla M1, carbachol, beta-lactamase ratio, 5 h; at 17.2 µM (top of the series)
How it was run: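 Jurkat cells with NFAT-driven β-lactamase reporter and co-expressed M1 receptor, stimulated with carbachol (final 1 uM, ~EC50), compound titration, 5 h at 37 °C. CCF4 loaded 1 h at RT; 460/530 nm ratio gave %activity and AC50.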

[17] = Stat Signaling Pathway (AID 446; active = well fitted curve in either direction with a large enough effect, not every such curve was filed as active;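 note: ME-180 cervical cancer cells given 40 pM IL-6 alongside compound; SIE-controlled beta-lactamase reporter measured as 460/530 nm FRET emission ratio; % is set by controls: 0 for no effect and ±100 for the full control effect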); details: ME-180 SIE beta-lactamase reporter, IL-6 stimulated, 5 h; at 17.2 µM (top of the series)
How it was run: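 ME-180 SIE-bla cells; overnight plating; cpd + IL-6 40 pM, 5 h, 37 C; LiveBLAzer 2.5 h RT; 460/530 nm emission ratio. Normalized to 300 pM IL-6 and 125 nM JAK inhibitor controls.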

Chain of Glucocorticoid receptor (Homo sapiens) (P04150 whole entry, looked up): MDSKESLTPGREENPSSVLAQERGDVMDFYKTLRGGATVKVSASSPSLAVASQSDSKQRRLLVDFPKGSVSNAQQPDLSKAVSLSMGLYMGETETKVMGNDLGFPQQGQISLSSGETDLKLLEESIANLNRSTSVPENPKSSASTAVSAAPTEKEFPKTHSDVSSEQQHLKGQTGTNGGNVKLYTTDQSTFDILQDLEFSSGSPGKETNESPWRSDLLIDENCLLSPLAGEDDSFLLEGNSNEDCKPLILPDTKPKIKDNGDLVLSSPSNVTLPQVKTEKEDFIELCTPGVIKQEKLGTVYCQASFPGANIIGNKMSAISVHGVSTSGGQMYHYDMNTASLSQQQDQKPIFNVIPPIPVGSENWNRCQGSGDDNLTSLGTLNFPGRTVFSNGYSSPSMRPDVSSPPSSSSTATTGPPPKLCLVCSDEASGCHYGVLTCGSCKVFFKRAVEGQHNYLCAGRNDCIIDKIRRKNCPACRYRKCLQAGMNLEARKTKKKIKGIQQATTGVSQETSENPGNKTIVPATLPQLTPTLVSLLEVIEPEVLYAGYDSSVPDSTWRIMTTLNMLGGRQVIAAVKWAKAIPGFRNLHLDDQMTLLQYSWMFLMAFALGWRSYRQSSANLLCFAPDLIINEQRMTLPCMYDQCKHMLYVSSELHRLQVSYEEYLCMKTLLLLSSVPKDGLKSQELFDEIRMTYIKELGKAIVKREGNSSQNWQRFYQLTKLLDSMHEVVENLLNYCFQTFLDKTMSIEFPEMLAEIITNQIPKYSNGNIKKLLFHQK

CCCCCCCCCCCCOS(=O)(=O)O
inactive: Potency [1] > 92 µM | Potency [2] > 92 µM | Potency [3] > 92 µM | Potency [4] > 92 µM | Potency [5] > 92 µM | Potency [6] > 92 µM | Potency [7] | activity change, negative = cytotoxicity [8] -3.87% and -0.403% | Potency [9] | Potency [10] | Potency [11] | Potency [12] | Potency [13]

CN(C)CCN(Cc1ccccc1)c1ccccn1
inactive: Potency [14] > 20.6 µM

Cn1cc[nH]c1=S
inactive: activity change, negative = inhibition [15] -7.08% | activity change, negative = inhibition [16] -4.58% | activity, negative = inhibition [17] -3.77%

CC12CCC(CC1)C(C)(C)O2
inactive: Potency [1] > 92 µM | Potency [2] > 92 µM | Potency [3] > 92 µM | Potency [4] > 92 µM | Potency [5] > 92 µM | Potency [6] > 92 µM | activity change, negative = cytotoxicity [8] -7.51% | Potency [9] | Potency [10] | Potency [11] | Potency [12] | Potency [13]

O=C1c2c(O)cccc2Cc2cccc(O)c21
inactive: Potency [1] > 92 µM | Potency [2] > 92 µM | Potency [3] > 92 µM | Potency [4] > 92 µM | Potency [5] > 92 µM | Potency [6] > 92 µM | Potency [7] | Potency [10] | Potency [11] | Potency [12] | Potency [13]

CN(C)CCOC(C)(c1ccccc1)c1ccccn1 (centres undefined)
inactive: activity change, negative = inhibition [15] 4.21% | activity, negative = inhibition [17] 5.21%

NS(=O)(=O)c1cc2c(cc1C(F)(F)F)NC(Cc1ccccc1)NS2(=O)=O (centres undefined)
inactive: activity change, negative = inhibition [15] -11.1% | activity change, negative = inhibition [16] 0.596% | activity, negative = inhibition [17] 1.32%

CCC(=O)c1ccc(O)cc1
inactive: activity change, negative = inhibition [15] -4.26% | activity change, negative = inhibition [16] -1.37% | activity, negative = inhibition [17] -0.905% | Potency [14] > 20.6 µM

NC(=O)c1ncn([C@@H]2O[C@H](CO)[C@@H](O)[C@H]2O)n1
inactive: Potency [1] > 92 µM | Potency [2] > 92 µM | Potency [4] > 92 µM | Potency [5] > 92 µM | Potency [6] > 92 µM | Potency [10] | Potency [13]
active: Potency [9] 25.1 µM | Potency [12] 31.6 µM

CSc1ccc2c(c1)N(CCC1CCCCN1C)c1ccccc1S2 (centres undefined)
active: activity change, negative = inhibition [16] -83%
